Inhibition data for 57 compounds are collected here from PubChem BioAssay AID2148 (The Scripps Research Institute Molecular Screening Center, 2009).

About 1,500 (62%) of roughly 2,400 compounds were called active. No stated cut-off is given here; in the data, active means inhibition above about 22%; inactive means the rest. So high a share suggests a set chosen from earlier hits. Not all results are given here.

The test addresses Melanin-concentrating hormone receptor 1 (Homo sapiens) (UniProt Q99705). Put plainly: MCHR1 antagonists in cells, counter-screen for GPR7 antagonist project, cell-based, fluorescence, human (AID 2148).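 Further: 0% = vehicle with agonist and 100% = vehicle without agonist.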 The note with it: MCHR1-expressing cells, fluorescence antagonist assay; at 4.4 µM; hits give high values. A general note: Counterscreens check selectivity or assay interference.
Take `Cc1ccc(NC2=C(Cl)C(=O)OC2OC(=O)c2ccccc2C)cc1` (configuration not stated): the inhibition is 39.7% (active).

As to `COc1ccc(C(=O)CSc2nnc(COc3ccccc3)n2Cc2ccco2)cc1`, the inhibition was 38.8% (active). For the compound `O=C(CC(=O)Nc1ccc(Cl)c(Cl)c1)N/N=C/c1ccc(O)cc1`, the inhibition is 12.4% (inactive). As to `Cc1ccc2[nH]cc(CCNC(=O)c3ccc([N+](=O)[O-])cc3)c2c1`, the inhibition is 49% (active). Turning to `COc1ccc(NS(=O)(=O)c2ccc(NC(=S)NC(=O)CC(C)C)cc2)cc1`, the inhibition is 58.1% (active).

`O=C(NC(=O)c1ccccc1)Nc1ccccc1O`: the inhibition is 14.3% (inactive). Under `CCC(C)c1ccccc1NC(=O)CN(C)CC(=O)Nc1ccccc1SC` (configuration not stated) stands 24.8% (active); under `Oc1cccc(/C=N/Nc2ccc(Cl)nn2)c1O`, 28.3% (active); under `CCc1ccc(N(C(=O)c2csnn2)C(C(=O)NC2CCCCC2)c2ccncc2)cc1` (configuration not stated), 17.6% (inactive). The same measure for `Cc1ccc(O)c(NC(=S)NC(=O)COc2ccc(Br)cc2)c1`: 83.8% (active); for `Cc1ccc(C(=O)C[n+]2cc(-c3ccccc3)n3c2CCCCC3)cc1`: 16.7% (inactive). Turning to `O=[N+]([O-])c1ccc(N(CCO)Cc2ccccc2)c([N+](=O)[O-])c1`, the inhibition was 15.3% (inactive). Under `CCOc1ccc(C(=O)NC(=S)Nc2ccc(N3CCOCC3)c(Cl)c2)cc1[N+](=O)[O-]` stands 24.7% (active). For the compound `Cc1ccc(SCc2cc(=O)[nH]c(N3CCCCC3)n2)cc1`, the inhibition is -8.9% (inactive). Under `CS(=O)(=O)N(Cc1ccc(Cl)cc1)c1ccc(C(=O)NCCSCc2ccco2)cc1` stands 22.2% (active). In the case of `Cc1ccc2nc(C)c3c(c2c1)N(c1ccccc1)CC3`, the inhibition was 22.2% (active).

For `CCN1/C(=C\c2ccc3ccccc3[n+]2CC)Sc2cc(C)ccc21`, the inhibition was 42.9% (active). The same measure for `COc1ccc(NC(=O)C2CCC(CNS(=O)(=O)c3csc(C(N)=O)c3)CC2)cc1OC` (configuration not stated): 7.62% (inactive); for `Cc1ccc(NC(=O)CN2CCC3(O)CCCCC3C2c2ccc3c(c2)OCO3)c(C)c1` (configuration not stated): 24.9% (active); for `CN(c1cccc(NC(=O)Nc2ccc(Cl)cc2)c1)S(C)(=O)=O`: 67.3% (active). Under `CCN(CC)Cc1c(C(=O)OC)nnn1-c1nonc1N` stands 5.07% (inactive); under `Cc1cccc(NC(=O)c2cccc(C(=O)Nc3cccc(C)c3C)n2)c1C`, 25.4% (active); under `COc1ccc(C(CCNCc2ccccc2F)c2ccc(F)cc2)cc1` (configuration not stated), 42.1% (active). As for `COc1ccc(N=C2SC(C(=O)Nc3ccc(F)cc3)CC(=O)N2C)cc1` (configuration not stated), the inhibition was 3.76% (inactive). The same measure for `COCCN(Cc1cc2cc3c(cc2nc1Cl)OCO3)C(=O)c1cccc(C)c1`: 37.5% (active); for `Clc1ccc(C2CC(c3cccs3)n3ncnc3N2)cc1Cl` (configuration not stated): 15.5% (inactive). Turning to `O=C(Nc1ccccc1F)c1ccc2c(c1)OCO2`, the inhibition was 2.37% (inactive).

As to `CCc1ccc(NC(=O)c2ccc(Cn3cc([N+](=O)[O-])cn3)cc2)cc1`, the inhibition was 35.1% (active). For `CCN1CCN(c2ccc([N+](=O)[O-])cc2C(=O)c2ccc(Cl)cc2)CC1`, the inhibition is 41.1% (active).

Take `O=C(CSc1nnc(-c2ccco2)o1)NCC(=O)c1ccccc1`: the inhibition was 19.5% (inactive).

For `Cc1ccc(NC(=O)CN2C(=O)NC(C)(c3ccc(Cl)cc3)C2=O)c(Br)c1` (configuration not stated), the inhibition was 6.97% (inactive). Under `COc1ccccc1N1CCN(c2ncnc3sc(C)c(-c4ccccc4)c23)CC1` stands 56.4% (active); under `COc1ccc(OC)c(C(c2nnnn2C(C)(C)C)N2CCc3ccccc3C2)c1` (configuration not stated), 47.3% (active); under `COc1cc(NC(=O)CN2C(=O)NC(C)(c3ccc(OC(F)F)cc3)C2=O)cc(OC)c1OC` (configuration not stated), 28.4% (active). Under `CCc1c(C)nc2c(-c3ccccc3)c(C)nn2c1Nc1ccc(NC(C)=O)cc1` stands 24.5% (active). Under `Cc1ccc(NC(=S)N(CCCN2CCC(C)CC2)Cc2ccco2)cc1` stands -1.82% (inactive); under `CCCCCCCCCCOC(=O)Cn1c(COc2cccc(OC)c2)[n+](C)c2ccccc21`, 81.7% (active). In the case of `CCc1ccc2nc(N(CCCN(C)C)C(=O)c3ccc4c(c3)OCCO4)sc2c1`, the inhibition was 31.3% (active). The same measure for `CC(C)OCCCNc1ncnc2c1[nH]c1ccc(F)cc12`: 70.9% (active). On to `C=CCNC(=O)COC(=O)c1ccccc1C(=O)N(C)C1CCCCC1`, for which the inhibition was -2.95% (inactive). `COc1cccc(CNCCc2c[nH]c3ccccc23)c1OCc1ccccc1F`: the inhibition is 83.6% (active). Regarding `N#CC1=C(SCc2ccc(C#N)cc2)N=C(N)C(c2nc(-c3ccccc3)cs2)C12CCCCC2` (configuration not stated), the inhibition was 24.5% (active).

Consider `CCN1CCN(c2c(Cl)cccc2NC(=O)c2ccc(Br)o2)CC1`, for which the inhibition is 21% (inactive). Under `N=c1c2c(-c3ccccc3)c(-c3ccccc3)n(Cc3ccccc3)c2ncn1CCCO` stands 38.1% (active). The same measure for `O=C(CN1CCN(C(=S)NC2CCCC2)CC1)Nc1ccc(Oc2ccccc2)cc1`: 52.8% (active); for `CC(C)(C)NCc1cc(Br)ccc1OC1CCCC1`: 11.2% (inactive). Under `CC(C)(C)CC(C)(C)NCC(O)COCCOc1ccc(Br)cc1` (configuration not stated) stands 47.4% (active).

On to `C=CCC1(CC=C)CCCN1C(=O)c1cc(COc2ccc(-n3cncn3)cc2)on1`, for which the inhibition was 55.2% (active). Under `Cc1ccccc1CN1C[C@@H]2C[C@@H](c3cn(C)nc3-c3ccccc3)N3CCC[C@@]23C1=O` stands 21.2% (inactive). Regarding `S=C(NCCc1ccccc1)Nc1ccccc1`, the inhibition was 33.6% (active).

Turning to `Cc1cccc(CS(=O)(=O)c2ncc(Cl)c(C(=O)Nc3ccc(F)cc3)n2)c1`, the inhibition is 92.1% (active). Under `Cc1cc(OCc2ccc(C(=O)Nc3ccc(C(=O)O)cc3)o2)ccc1Cl` stands 22% (active). Regarding `O=C(CN1C(=O)/C(=C/c2ccccc2F)Sc2ccccc21)NCc1cccnc1`, the inhibition was 63% (active).

As for `O=C(CSCc1ccc([N+](=O)[O-])cc1)NCCSCc1ccccc1`, the inhibition is 28.9% (active). For the compound `Cc1cc(OC(C)C(=O)NC2CC(C)(C)NC(C)(C)C2)c2c(C)cc(=O)oc2c1` (configuration not stated), the inhibition is -9.17% (inactive). Under `CCOC(=O)C1CSC(CC(=O)Nc2ccc(OCC)cc2)C(=O)N1` (configuration not stated) stands 3.62% (inactive); under `O=C(Cc1ccc(Cl)cc1)NC(=S)Nc1ccccc1O`, 96.4% (active).

Broadly, the inhibition is the relative decrease from the control value, in per cent.
